The source of these data is PubChem BioAssay.

Where “and” joins values, the source holds several entries; their conditions need not be identical. Identical values can stand only once. Calls of active or inactive are those of the source.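 The calls were made as follows, unless noted: active = inhibition at or above 50% relative to wild type and mutant plate controls; inactive = inhibition below 50%.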

A short description of test [1]: inhibitors of TNFa-induced NFkB p65 translocation, primary screen, imaging, HUVEC, MLSMR starter and 10KST1 sets (AID 438;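 active = inhibition above 20% together with a positive visual image hit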;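 also: compound added about 3h40 before a 20 min TNFalpha stimulation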;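 as to inhibition: signal is the nuclear over cytoplasmic p65 intensity ratio per well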). The note with it: HUVEC TNFa-induced p65 nuclear translocation; cell count: measured here: nuclei count (cytotoxicity indicator), at 2.08 µM; inhibition: at 2 µM, stronger effect = higher value, 0% TNFa-plus-vehicle, 100% no-TNFa wells.
Test [2] in a line: reduction of polyQ htt aggregates in cells – imaging, exon1htt(103Q)mCFP cells, high-content imaging, primary screen (AID 483;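 active = visual image review flags a hit and inhibition of aggregation exceeds 20%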;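 also: compound exposure lasted 3 days before fixation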;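 as to nuclei count: percent of the per-plate median nuclei count of sample wells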). The note with it: exon1htt(103Q)mCFP cell line, aggregate imaging, at 2 µM; inhibition of aggregation: stronger effect = higher value; nuclei count: measured here: cell count, toxicity.
Test [3] can be described thus: endothelial E-selectin expression blockers – imaging, HUVEC, immunofluorescence, MLSMR starter and 10KST1 sets, primary screen (AID 487;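 active = visually confirmed hit in the image check and inhibition above 20%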;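 as to inhibition: signal is fraction of cell area covered by stained E-selectin grains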;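 as to nuclei count: 100% = median nuclei count of all wells on the same plate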). The following applies: HUVEC TNFalpha-induced E-selectin immunofluorescence imaging, at 2 µM; inhibition: stronger effect = higher value; nuclei count: measured here: cell number, toxicity.
Test [4] can be described thus: Primary imaging screen for DUSP6 inhibitors that restore phospho-Erk in transfected HeLa cells, chemical complementation (AID 609;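 active = compounds giving at least 50% inhibition in the cell-based MKP-3 phosphatase rescue imaging test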;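 as to inhibition: phospho-Erk level distribution per well compared with pooled transfected vehicle control wells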). The following applies: HeLa MKP-3 transfected, phospho-Erk imaging KS statistic, at 10 µM, cells stimulated with TPA for 15 min.
The target of test [5] is Dual specificity protein phosphatase 6 (Homo sapiens) (UniProt Q16828). The test is described as above. The following applies: HeLa MKP-3 transfected, phospho-Erk imaging KS statistic; at 10 µM; stronger effect = higher value; cells stimulated with TPA for 15 min.
In test [6] the target is Voltage-gated potassium channel subunit beta-2 (Rattus norvegicus) (UniProt P62483). The test can be described thus: inhibitors of rat Kvbeta2 reductase activity – biochemical, NADPH fluorescence, primary screen (AID 622;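 active = fluorescence slope higher than the sample average by over 3 SD, cut at about -0.22 in these data, passing the limit was not always enough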;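 also: slope of raw intensity against log time taken from 70 to 1610 s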). The following applies: recombinant KvBeta, 4-cyanobenzaldehyde reduction, at 10 µM, stronger effect = higher value.
For test [7] the target is unchanged. The test can be described thus: enhancers of rat Kvbeta2 NADPH turnover – biochemical, NADPH fluorescence, primary screen (AID 623;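 active = NADPH fluorescence slope more negative than the mean of all samples by about 3 SD, 99.7% confidence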;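 also: fluorescence intensity change per second fitted from 20 to 320 s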). The note with it: Recombinant KvBeta, NADPH fluorescence decrease slope, 10 min; at 10 µM; stronger effect = lower value.
Test [8] deals with Alpha-2C adrenergic receptor (Homo sapiens) (UniProt P18825). The test can be described thus: compounds altering alpha2C-coupled GIRK flux – cell-based, HEK293 alpha2C/GIRK1/2, thallium flux, primary screen (AID 624;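 active = fluorescence slope after compound addition differing from the mean of all screened samples at 99.7% confidence, in either direction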;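 also: slope of fluorescence ratio to pre-addition baseline per second over 15 to 24 s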). The note with it: thallium flux BTC fluorescence, at 10 µM, actives lie on both sides.
Test [9] in a line: inhibitors of larval lipid processing in zebrafish, primary screen, whole organism, PED6 fluorescence, gall bladder and intestine (AID 686;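 active = a full or partial loss of lipid-probe fluorescence in the fish gall bladder, intestine or both, judged by eye; inactive = no fluorescence loss, or compound toxic to the fish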;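 also: larvae 5 to 7 days old with five fish per well; signal comes from phospholipase A2 cleavage of quenched PED6 carried via bile; overnight exposure to compound and PED6 before scoring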). The note with it: Zebrafish larvae PED6 lipid processing, fluorescence scoring; screened at 20 µM (by protocol).
Test [10] in a line: loss of swimming-algae plug formation – whole organism, Chlamydomonas reinhardtii, WT vs cilia-less mutant, absorbance, 96-well, primary screen (AID 463189).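 Also: 0% = wild type cc124 cells in DMSO and 100% = ciliumless bld1 mutant cells.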 The following applies: Chlamydomonas reinhardtii gravitaxis, OD600 absorbance, 2 days; at 10 µM; stronger effect = higher value.
Test [11] can be described thus: blockers of RIG-like receptor reporter activation – cell-based, Sendai virus stimulus, luciferase, 10K MLSCN set, TLR/RLR signaling modifier project, primary screen (AID 602276;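 active = inhibition at or above 50% at 10 µM; inactive = inhibition below 50%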;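 also: firefly luciferase from ISG56 promoter only with Renilla not read in this screen; 0% = Sendai virus plus DMSO and 100% = medium plus DMSO without virus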). The following applies: HEK293 RL24 IRF3 luciferase reporter, at 10 µM, stronger effect = higher value.
A short description of test [12]: TLR3 IRF3 reporter activation blockers – cell-based, poly I:C stimulus, luciferase, 10K MLSCN set, primary screen (AID 602277;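 active = inhibition of the reporter signal at or above 50%; inactive = inhibition below 50%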). The note with it: HEK293-TLR3 RL24 IRF3 luciferase reporter, at 10 µM, stronger effect = higher value.
[13] abbreviates: measured here: cell density z-score.
[14] abbreviates: measured here: nuclear c-Myc green intensity z-score.
The mark [15] stands for this setting: measured here: nuclear pErk red intensity z-score, stronger effect = higher value.

Chain of Voltage-gated potassium channel subunit beta-2 (Rattus norvegicus) (P62483 whole entry, looked up): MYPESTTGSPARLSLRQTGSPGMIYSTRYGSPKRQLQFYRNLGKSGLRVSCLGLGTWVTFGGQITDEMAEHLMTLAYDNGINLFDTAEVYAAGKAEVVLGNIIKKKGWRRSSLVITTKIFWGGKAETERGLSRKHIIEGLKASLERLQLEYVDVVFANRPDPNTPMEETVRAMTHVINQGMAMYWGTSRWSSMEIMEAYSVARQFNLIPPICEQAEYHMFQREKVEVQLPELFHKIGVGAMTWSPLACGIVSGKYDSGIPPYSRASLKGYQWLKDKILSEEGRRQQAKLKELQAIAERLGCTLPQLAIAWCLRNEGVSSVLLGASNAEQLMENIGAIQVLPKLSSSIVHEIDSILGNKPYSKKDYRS
Chain of Dual specificity protein phosphatase 6 (Homo sapiens) (Q16828 whole entry, looked up): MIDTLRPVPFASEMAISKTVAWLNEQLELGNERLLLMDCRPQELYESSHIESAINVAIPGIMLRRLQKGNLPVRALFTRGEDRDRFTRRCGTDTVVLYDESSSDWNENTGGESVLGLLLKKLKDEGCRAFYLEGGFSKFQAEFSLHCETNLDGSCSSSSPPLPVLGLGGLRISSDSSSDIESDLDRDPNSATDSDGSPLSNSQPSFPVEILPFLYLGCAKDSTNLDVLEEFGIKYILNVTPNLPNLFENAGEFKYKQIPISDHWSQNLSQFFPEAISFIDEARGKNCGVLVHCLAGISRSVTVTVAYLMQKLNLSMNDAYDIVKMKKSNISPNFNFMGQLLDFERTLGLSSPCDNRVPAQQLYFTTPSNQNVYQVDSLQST
Chain of Alpha-2C adrenergic receptor (Homo sapiens) (P18825 whole entry, looked up): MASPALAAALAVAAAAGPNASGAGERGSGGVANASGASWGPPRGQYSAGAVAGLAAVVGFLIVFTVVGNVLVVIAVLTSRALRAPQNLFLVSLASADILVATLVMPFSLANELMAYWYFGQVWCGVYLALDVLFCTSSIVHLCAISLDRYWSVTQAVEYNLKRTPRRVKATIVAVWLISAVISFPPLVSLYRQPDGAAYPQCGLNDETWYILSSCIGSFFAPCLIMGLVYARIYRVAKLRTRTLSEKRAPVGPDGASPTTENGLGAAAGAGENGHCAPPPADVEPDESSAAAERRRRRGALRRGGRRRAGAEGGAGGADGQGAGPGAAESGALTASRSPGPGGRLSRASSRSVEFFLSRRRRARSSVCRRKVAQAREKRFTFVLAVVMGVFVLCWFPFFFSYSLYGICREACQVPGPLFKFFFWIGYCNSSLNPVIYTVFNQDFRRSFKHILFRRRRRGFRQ

In the case of `C=CCn1c(SCC(=O)NC23CC4CC(CC(C4)C2)C3)nc(O)cc1=O`, in test [1], the cell count was determined as 629. Further, the inhibition in test [1] is -3.7% (inactive); in test [3], -39.7% (inactive); in [5] it was 7.83% (inactive); in test [10] it was 12.5% (inactive); in test [11], 17.8% (inactive); in test [12] it was 24.6% (inactive). Besides, the inhibition of aggregation in test [2] is -0.4% (inactive). For the same compound, the nuclei count in [2] is 103%; in test [3], 129%. Moreover, the z-score is -0.394 in test [4] (setting [13]), -0.06 in test [4] (setting [14]) and 0.754 in test [4] (setting [15]). Besides, the fluorescence slope in [6] is -0.532 (inactive). Moreover, the NADPH fluorescence slope in [7] is -4.2e-05 (inactive). Besides, in test [8], the slope was 0.00471 (inactive). For the same compound, the compound was classed as inactive in test [9].

On to `CC(=O)[C@H]1[C@H](C#N)C[C@H]2[C@@H]3CC=C4C[C@@H](O)CC[C@]4(C)[C@H]3CC[C@@]21C`, for which the cell count in test [1] is 645. Besides, the inhibition in [1] was -9.3% (inactive); in test [3] it was -91.5% (inactive); in test [5], -2.46% (inactive); in test [10] it was 14.4% (inactive); in test [11], 10.7% (inactive); in test [12] it was 42.4% (inactive). Further, in test [2], the inhibition of aggregation is -4.8% (inactive). For the same compound, the nuclei count in [2] amounted to 106%; in test [3], 119%. The z-score in [4] (setting [13]) was 0.975; in [4] (setting [14]), -0.917; in test [4] (setting [15]), -0.46. Moreover, the fluorescence slope in test [6] is -0.457 (inactive). The NADPH fluorescence slope in test [7] is -4e-05 (inactive). In addition, in test [8], the slope was 0.00539 (inactive). Also, the call in test [9] was inactive.

For the compound `O=C(O)CCCc1ccccc1`, the cell count in test [1] was found to be 647. The inhibition in test [1] is 0.8% (inactive); in [3] it was -27.5% (inactive); in [5] it was 8% (inactive); in [10], -5.1% (inactive); in [11] it was -1.93% (inactive); in test [12], 7.07% (inactive). In addition, in test [2], the inhibition of aggregation was -15.5% (inactive). Besides, the nuclei count in test [2] stood at 106%; in test [3], 112%. The z-score in test [4] (setting [13]) was 0.592; in test [4] (setting [14]) it was -1.18; in test [4] (setting [15]) it was -0.707. The fluorescence slope in [6] is -0.549 (inactive). Further, in test [7], the NADPH fluorescence slope is -3.8e-05 (inactive). Further, the slope in test [8] was 0.0053 (inactive). For the same compound, the compound was called inactive in test [9].

On to `CN1C(C(=O)Nc2ccccn2)=C(O)c2ccccc2S1(=O)=O`, for which the cell count in test [1] was 593 and 424. Also, the inhibition is -2.6% (inactive) and -16.7% (inactive) in [1]; -30.1% (inactive) and -244% (inactive) in test [3]; 11.3% (inactive) and 2.71% (inactive) in [5]; 7.21% (inactive) and 26% (inactive) and -1.23% (inactive) in [10]; -0.169% (inactive) in test [11]; -2.96% (inactive) in [12]. Also, the inhibition of aggregation in [2] is -13.6% (inactive). Also, the nuclei count is 111% in [2]; 112% and 218% in test [3]. Also, the z-score in test [4] (setting [13]) is 0.668 and -0.761; in test [4] (setting [14]), 0.887 and -0.948; in test [4] (setting [15]), -0.364 and 0.452. Further, the fluorescence slope in test [6] is -0.457 (inactive) and -0.395 (inactive). Moreover, the NADPH fluorescence slope in test [7] is 1.6e-05 (inactive) and -1.1e-05 (inactive). Further, in test [8], the slope was 0.00561 (inactive) and 0.00377 (inactive). For the same compound, in [9], the call was inactive.

For the compound `CN1CCCN=C1COC(=O)C(O)(c1ccccc1)C1CCCCC1` (stereo not given), the cell count in test [1] came to 703. In addition, the inhibition in [1] was -0.1% (inactive); in [3], -113% (inactive); in [5], 3.45% (inactive); in test [10], -8.88% (inactive); in test [11], 19.2% (inactive); in [12], 50.5% (active). In test [2], the inhibition of aggregation is 15.9% (inactive). For the same compound, the figures for the nuclei count in test [2] and in [3] were 107% and 127%, respectively. In addition, the figures for the z-score in test [4] (setting [13]), in test [4] (setting [14]) and in [4] (setting [15]) were -0.149, -0.804 and 0.222, respectively. The fluorescence slope in test [6] was -0.497 (inactive). Further, the NADPH fluorescence slope in test [7] was -1.3e-05 (inactive). For the same compound, the slope in [8] was 0.00478 (inactive). The outcome in [9] was inactive.

By inhibition is commonly meant the change of the read-out against control, counted positive when it falls.
